High-throughput results (PubChem BioAssay)
Rows were chosen to be rich in hits. Some 5.7% of all compounds tested hit in one or more screens of this group.
DAX1 inh-1: DAX1 (NR0B1) inhibitors, primary screen, cell-based, HEK293, Gal4-DAX1, luciferase luminescence; Nuclear receptor subfamily 0 group B member 1 (Homo sapiens), P51843; HEK293 Gal4-DAX1 luciferase reporter; inhibition, % at 6.75 µM; 340,000 compounds, 0.99% hits;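 active = inhibition above the mean over all tested compounds plus 3 SD, cut at about 4.2% in these data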;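 also: 0% = DAX1-transfected cells with DMSO and 100% = empty-vector control cells with DMSO; inhibition shows as a rise in luminescence from relieved DAX1 repression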
hcDAF-12 act: H. contortus DAF-12 nuclear receptor activators, primary screen, cell-based, luminescence, HEK293, lit1-tk-luc reporter; HEK293 hcDAF-12 lit1-tk-luc reporter; 0% DMSO, 100% Δ7-dafachronic acid; activation, % at 6.8 µM; 370,000 compounds, 1.4% hits; AID 652067, 2013;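 active = activation above the mean of all tested compounds plus 3 SD, cut at about 5.5% in these data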;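 also: 100% = response to 3 µM Δ7-dafachronic acid high control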
ssDAF-12 act: S. stercoralis DAF-12 nuclear receptor activators, primary screen, cell-based, luminescence, HEK293, GRIP1 co-expression, lit1-tk-luc; AID 652126, 2013; Nuclear hormone receptor DAF-12 (Strongyloides stercoralis); activation, % at 6.8 µM; 370,000 compounds, 1% hits; HEK293 ssDAF-12/GRIP1 lit1-tk-luc reporter; % of 3 µM dafachronic acid response;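 active = activation above the mean over all tested compounds plus 3 SD, cut at about 0.9% in these data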;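 also: 0% = DMSO-only wells and 100% = 3 µM delta7-dafachronic acid wells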
AHR act: AHR activators, primary screen, cell-based, luminescence, luciferase reporter, human; 320,000 compounds, 2.5% hits; Aryl hydrocarbon receptor (Homo sapiens), P35869; AHR-responsive luciferase reporter cells; activation, % at 5 µM; AID 2796, 2010; in the data active = activation above about 47%;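 also: 0% = vehicle wells and 100% = reference agonist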
Target sequence (P35869 whole entry, looked up): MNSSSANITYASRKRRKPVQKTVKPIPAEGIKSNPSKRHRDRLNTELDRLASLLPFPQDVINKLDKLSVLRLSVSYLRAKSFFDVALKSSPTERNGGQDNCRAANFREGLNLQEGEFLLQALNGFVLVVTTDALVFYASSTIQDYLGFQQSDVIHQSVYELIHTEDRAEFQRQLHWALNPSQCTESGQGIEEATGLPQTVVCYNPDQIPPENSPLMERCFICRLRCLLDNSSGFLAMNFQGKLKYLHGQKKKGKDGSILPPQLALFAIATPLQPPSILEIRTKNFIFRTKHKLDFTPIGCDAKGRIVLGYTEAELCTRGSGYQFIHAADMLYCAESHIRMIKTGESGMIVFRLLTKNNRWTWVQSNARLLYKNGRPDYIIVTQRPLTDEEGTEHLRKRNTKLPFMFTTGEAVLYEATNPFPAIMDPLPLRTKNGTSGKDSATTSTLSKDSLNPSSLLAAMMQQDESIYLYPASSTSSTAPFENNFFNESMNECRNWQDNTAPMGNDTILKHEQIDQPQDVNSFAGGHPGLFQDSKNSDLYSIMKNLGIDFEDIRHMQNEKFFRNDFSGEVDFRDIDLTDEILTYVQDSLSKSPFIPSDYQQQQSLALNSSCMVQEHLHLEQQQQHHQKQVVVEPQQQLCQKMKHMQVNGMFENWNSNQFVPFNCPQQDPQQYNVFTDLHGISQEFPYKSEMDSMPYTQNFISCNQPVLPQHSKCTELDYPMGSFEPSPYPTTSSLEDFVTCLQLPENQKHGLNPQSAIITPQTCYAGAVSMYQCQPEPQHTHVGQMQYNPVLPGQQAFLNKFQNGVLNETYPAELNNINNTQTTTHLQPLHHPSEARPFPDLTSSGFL
hgDAF12 agonist: H. glycines DAF-12 receptor agonists, primary screen, cell-based, luminescence, HEK293, GAL4 fusion, UAS-luciferase; Nuclear hormone receptor DAF-12 (Heterodera glycines), GAL4 fusion; HEK293 GAL4-hgDAF12 UAS-luciferase reporter, agonist luminescence; normalized to butyrate control; activation, % at 6.8 µM; 370,000 compounds, 1.8% hits; AID 687014, 2013;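 active = activation above a cutoff set at the mean of all screened compounds plus 3 SD, cut at about 10% in these data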;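 also: 0% = DMSO wells and 100% = sodium butyrate wells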
DAX1 inh-2: DAX1 (NR0B1) inhibitors on StAR promoter, primary screen, cell-based, luminescence, SF-1 (NR5A1), full-length DAX-1. inhibition, % at 6.8 µM. HEK293T StAR-luciferase reporter, SF-1/DAX-1 repression relief. 370,000 compounds, 1.1% hits;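 active = inhibition above the mean over all tested compounds plus 3 SD, cut at about 3.6% in these data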;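 also: 0% = DAX-1 cells with DMSO and 100% = cells lacking DAX-1 with DMSO; higher inhibition means more luminescence from relief of DAX-1 repression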
hgDAF12 ag: H. glycines DAF-12 receptor agonists, confirmation, cell-based, luminescence, HEK293, GAL4-LBD fusion; shares compounds with hgDAF12 agonist; HEK293 GAL4-hgDAF12 luciferase reporter, agonist mode; percent of butyrate response; activation, % at 6.8 µM; 3,300 compounds, 80% hits; AID 743050, 2013;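 active = mean activation over triplicate wells above the hit cutoff derived from the earlier primary screen, cut at about 11% in these data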;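 also: 0% = DMSO low control and 100% = 2 mM sodium butyrate high control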
LXRb DAF12 ctr: LXR agonists, Gal4 luciferase reporter, confirmation, counter-screen for hgDAF-12 agonist project, cell-based, luminescence, HEK293, H. glycines campaign; shares compounds with hgDAF12 agonist; 24 h; activation, % at 6.8 µM; 3,300 tested, under 10 active; AID 743051, 2013;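 active = mean activation of the triplicate above a set limit carried over from the primary screen, none filed active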
* hit, by the source's call; · = no result given.

SMILES	DAX1 inh-1	hcDAF-12 act	ssDAF-12 act	AHR act	hgDAF12 agonist	DAX1 inh-2	hgDAF12 ag	LXRb DAF12 ctr
COc1ccc(OC)c(C=C2CCc3ccccc3C2=O)c1	·	2.3	-0.5	·	14.1*	-1.3	3.3	0.1
O=C(CSc1nnc(NC(=O)c2ccccc2Cl)s1)Nc1ccc2c(c1)oc1ccccc12	·	4.3	0.0	29.6	14.5*	1.5	10.9*	0.5
COc1ccccc1NS(=O)(=O)c1cc(NC(=O)c2ccccc2C)ccc1N1CCOCC1	-0.2	0.0	-2.0	·	-0.2	-1.4	·	·
Cc1ccc(/C=C/C(=O)Nc2ccccc2C(N)=O)cc1	-1.1	4.4	0.3	0.3	18.1*	4.4*	15.4*	1.1
N#CC(C(=O)NC1CCCCC1)=C1CCCCCC1	1.8	-2.4	-1.9	-3.1	-1.7	-0.1	·	·
O=c1c2c(nc3cc(-c4cccc(F)c4)[nH]n13)CCC2	1.1	3.8	0.0	22.1	19.9*	2.9	16.8*	0.6
Cc1ccnc(NC(=O)c2ccc(OCc3c(C)noc3C)cc2)c1	0.6	0.1	-0.5	·	13.6*	4.2*	5.5	0.4
N#Cc1ccc(Nc2nc(-c3ccccc3)cs2)cc1	·	3.6	0.7	·	18.3*	-0.6	15.9*	0.7
CC1CCc2nc3sc4c(c3c(N)c2C1)CCCC4 (stereo not given)	-0.7	-1.2	-0.3	5.3	14.4*	2.6	11.3*	0.4
O=C(N/N=C/c1c(-c2ccccc2)[nH]c2ccccc12)c1cccnc1	-0.3	1.2	-0.5	73.5*	18.1*	-1.8	10.4	0.2
O=C(Nc1ncccc1O)c1ccc(S(=O)(=O)NCc2ccco2)cc1	3.9	0.1	-0.3	·	21.3*	4.3*	20.2*	0.1
Fc1ccc(-n2nnnc2-c2cnc(-c3cccs3)nc2C(F)(F)F)cc1	-4.4	-5.2	-3.1	-2.1	-10.3	-3.7	·	·
Cc1ccc(-c2cc(-c3nnc(SCC(=O)Nc4nccs4)n3N)[nH]n2)cc1	·	3.5	-0.5	·	13.3*	2.2	10.4*	0.5
Cc1cc(C)n2nc(C(=O)N(C)c3c(N)n(Cc4ccccc4)c(=O)[nH]c3=O)nc2n1	1.8	0.1	-0.3	-0.3	-1.4	-0.4	·	·
O=C(NC1CCCC1)c1cc(-c2ccc(F)cc2)on1	5.8*	1.1	-0.3	-3.0	23.5*	2.2	37.4*	0.6
N#Cc1cccc(NC(=O)CSc2nnc(-c3n[nH]c4ccccc34)o2)c1	1.1	0.8	0.3	41.6	14.8*	-0.7	9.9	0.3
COc1cc(C(=O)Nc2nnc(SCC(=O)NCC3CCCO3)s2)cc(OC)c1OC (stereo not given)	0.6	-0.5	-1.0	0.4	1.6	-0.7	·	·
CC(C)N(Cc1nccn1C)C(=O)CCc1nnc(CCCc2ccccc2)o1	0.8	3.6	0.3	1.4	14.4*	1.1	10.2	0.3
Cc1ccc(NC(=S)N2CC(C)OC(C)C2)cc1C (stereo not given)	0.0	0.9	-1.3	·	-0.7	0.7	·	·
c1c2c(cc3sc(N4CCOCC4)nc13)OCO2	1.8	6.0*	0.1	45.8	15.6*	2.6	13.4*	0.7
CC(C)n1c(-c2ccc(N(C)C)cc2)nc2ccccc21	0.7	5.8*	0.6	19.1	16.4*	3.2	6.9	0.3
CCNCc1ccc(OCc2ccccc2F)c(OC)c1	0.9	0.0	-1.5	1.4	5.0	1.1	·	·
COc1ccc(/C=C2\CCC(C3CCCC3)C2=O)cc1 (stereo not given)	3.5	1.6	0.1	3.5	5.1	0.8	·	·
CCOc1ccc2nc(SCC(=O)N3CCCCCC3)c(C#N)cc2c1	1.7	1.1	-0.9	12.9	-0.7	0.0	·	·
O=C(CSc1nc2ccccc2c(=O)[nH]1)Nc1ccc(Br)cc1	0.9	-1.0	-0.9	14.7	1.3	-0.3	·	·
SMILES	DAX1 inh-1	hcDAF-12 act	ssDAF-12 act	AHR act	hgDAF12 agonist	DAX1 inh-2	hgDAF12 ag	LXRb DAF12 ctr
O=C(NCc1ccccn1)c1cc(-c2ccccc2)nc2ccccc12	-0.6	-1.6	-0.8	17.7	-0.9	-0.2	·	·
Nc1nccc(-c2cc(-c3ccc(Cl)cc3Cl)no2)n1	10.1*	5.7*	1.9*	-8.0	14.8*	2.5	19.6*	1.0
COc1ccc(Cc2c(-c3ccc(F)cc3)nc3ccc(Br)cn23)c(C)c1	·	2.4	0.4	·	13.6*	0.2	7.6	0.4
Cc1ccc(-c2nn(-c3ccccc3)cc2C=O)o1	0.8	3.2	0.0	-3.9	13.4*	3.6	10.1	0.5
Nc1nn(-c2ccccc2)c(N)c1N=Nc1cccc(F)c1	·	6.0*	0.2	1.4	18.8*	0.3	23.7*	1.0
O=C(Nc1cccc(NC(=O)c2ccc(Br)o2)n1)c1ccc(Br)o1	-0.5	0.5	-0.9	7.1	0.0	0.7	·	·
CCOC(=O)/C=C/c1cccc(OC)c1O	·	1.8	0.6	·	14.2*	3.8*	13.7*	0.5
C#CCCN([C@H](C(=O)OC)C(C)C)S(=O)(=O)c1ccccc1Br	·	-2.9	-1.3	·	1.0	-1.1	·	·
O=C(CSc1nnc(-c2ccccn2)n1-c1ccc(Cl)cc1)Nc1ccc(S(=O)(=O)Nc2nccs2)cc1	·	0.4	-1.6	·	5.8	-0.1	·	·
O=C(/C=C/Nc1ccc(Cc2ccc(N/C=C/C(=O)C(F)(F)F)cc2)cc1)C(F)(F)F	1.8	4.6	-0.1	21.1	13.4*	1.8	1.4	0.0
Cc1cccc(OCCCC(=O)Nc2nc3ccccc3[nH]2)c1	-0.9	0.4	-1.1	14.8	13.6*	0.3	7.4	0.1
CCOC(=O)CNC(=S)N(CCCN1CCN(C)CC1)Cc1cccs1	-1.3	0.3	-1.1	1.9	1.0	-0.1	·	·
